Source: PubChem BioAssay
Shown are actives, neighbours in structure and some others; about 1.8% of the full set was active somewhere.
PAX8 inh HTS = inhibitors of PAX8 transcriptional activity in RMG-I cells; RMG-I TPO-luciferase reporter, SteadyGlo, 24 h; inhibition, % at 12.6 µM; actives 1.2% (n = 360,000); AID 652154;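 active = mean replicate inhibition at least 60% with every replicate also reaching 60%; inconclusive = only one of the two criteria is met; inactive = mean below 60% and not all replicates reaching 60%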;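 note: luciferase light reporting Pax8 driven TPO promoter activity; plate controls were median of neutral control wells for no effect and mitoxantrone controls for full effect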
EWS-Fli block = EWS/Fli transcriptional activity inhibition | A673 NR0B1-luciferase reporter, viability-normalised | inhibition, % at 12.6 µM | actives 0.67% (n = 350,000) | AID 651661;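 active = mean inhibition of at least 50% after viability correction, with every replicate also passing that limit; inconclusive = mean reaches 50% but only one of two replicates passes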;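 note: firefly luciferase signal divided by Alamar Blue viability fluorescence both relative to DMSO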
F508del corr = CFTR F508del correction in bronchial cells; CFBE cells, YFP halide quenching; stimulated with forskolin plus potentiator P3; % fluorescence drop versus neutral controls; activity (quench increase), % at 7.58 µM; actives 0.36% (n = 350,000);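 active = mean added fluorescence quench of at least 8% versus neutral control, with both replicates also reaching 8%; inconclusive = only one of the mean or replicate conditions met; inactive = mean below 8% and not both replicates reaching 8%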;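 note: cells transiently co-express mutant CFTR-F508del with the halide-sensitive YFP; corrector assay measuring rescue of mutant channel to the surface after 24 h compound exposure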
LGR2 inh = Drosophila LGR2 receptor signaling inhibition | actives 0.35% (n = 380,000) | HEK293 LGR2, CRE-luciferase, bursicon-stimulated, 4 h | inhibition, % at 9.99 µM;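 active = drop in luminescence signal, shown as inhibition above about 50% in the replicate tests, limit read from the data, passing the limit was not always enough; inconclusive = probably only some replicates passing the limit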;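 note: agonist challenge used bursicon conditioned medium at about half maximal strength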
* marks the source's active call; other numbers are inactive results; u = inconclusive; x = no result shown; ! = repeats disagree.

SMILES	PAX8 inh HTS	EWS-Fli block	F508del corr	LGR2 inh
Cc1ccc(C)c(Cn2c3ccccc3c3cnn(CC(=O)NCCN4CCOCC4)c(=O)c32)c1	19.2	x	0.2	0.2
CC1=NN(c2nc(N)nc(/C(C#N)=C/c3ccc([N+](=O)[O-])o3)n2)C(C)(C)C1	-9.3	70.0*	-6.2	-25.9
O=C(NCc1cccnc1)/C(=C/c1ccc(-c2ccc(Cl)cc2)o1)S(=O)(=O)c1ccccc1	x	69.0*	-5.3	99.0*
O=[N+]([O-])c1ccc(NN=Cc2ccc(O)cc2O)nc1	15.2	-88.4	7.0	8.0
C[C@@H]1CN([C@H](C)CO)C(=O)c2c(c3ccccc3n2C)-c2ccccc2CO[C@@H]1CN(C)C	88.3*	8.5	-4.0	-8.9
CCC(=NCCc1c(C)[nH]c2ccc(OC(F)(F)F)cc12)C1=C(O)CC(c2ccccc2)CC1=O (configuration not stated)	11.1	50.8*	0.2	12.8
Cc1cc(C)c2nc(SCC(=O)Nc3ccccc3N3CCOCC3)c(C#N)cc2c1	5.3	x	x	x
Cn1c(C=O)c(C#CC(C)(C)O)c2ccccc21	74.3*	2.4	-1.1	-0.6
CC[n+]1c(-c2ccc(C)cc2)csc1Nc1c(C)n(C)n(-c2ccccc2)c1=O	2.7	6.4	x	19.9
Cc1[nH]c2c(ccc3cccnc32)c1C	-55.5	-40.1	1.9	-12.9
CCC(=O)N1CCc2cc(Br)cc(S(=O)(=O)NCCCN(CC)Cc3ccccc3)c21	18.8	14.7	-1.3	-11.2
C[C@H]1CN([C@@H](C)CO)C(=O)Cc2cc(NC(=O)CCN3CCOCC3)ccc2O[C@H]1CN(C)Cc1ccc(C(F)(F)F)cc1	-2.1	60.0*	6.6	6.9
COc1cccc(-c2ccc3c(c2)O[C@@H](CN(C)C(=O)C2CCC2)[C@@H](C)CN([C@H](C)CO)S3(=O)=O)c1	x	-6.2	-0.5	9.7
O=[N+]([O-])CC(c1ccccc1)c1c[nH]c2ccccc12 (configuration not stated)	31.2	37.1	2.2	5.6
CC(=O)Nc1ccc2c(c1)C(=O)N(C)[C@H]1CC[C@@H](CC(=O)NC3CCCCC3)O[C@H]1CO2	-24.1	1.4	-1.0	8.2
Cn1c(=O)c([N+](=O)[O-])c(Cl)c2ccccc21	101.4*	61.0*	1.3	-7.5
Cc1ccc(NC(=O)c2cc(-c3ccccc3)nn2-c2ccccc2)cc1	10.6	-1.4	x	0.3
C[C@@H]1CN([C@H](C)CO)C(=O)CCCn2nncc2CO[C@@H]1CN(C)C(=O)Nc1ccccc1	-14.1	-3.9	0.9	1.3
O=C(c1ccccc1)N1Cc2ccccc2C[C@]2(N=C(c3ccc(OCCCO)cc3)O[C@@H]2c2ccccc2)C1=O	68.1*	-3.5	6.3	x
O=C(CCl)N1N=C(c2cccs2)CC1c1ccco1 (configuration not stated)	10.6	70.7*	-0.6	1.4
O=C(NCCc1ccc(Cl)cc1)c1ccc2c(=O)[nH]c3c(C(=O)NCC4CCCO4)sc(=S)n3c2c1 (configuration not stated)	-26.2	3.5	0.5	2.0
CCOc1cc(/C=C2\SC(=S)N(C(C(=O)O)c3ccccc3)C2=O)ccc1O (configuration not stated)	-0.9	-6.9	14.3*	-3.3
CC(=NCCN1CCN(C(C)=C2C(=O)c3ccccc3C2=O)CC1)C1=C(O)CC(C)(C)CC1=O	101.0*	-2.0	-1.2	11.2
C[C@H](O)C#Cc1ccc2c(c1)O[C@H](CN(C)Cc1ccc(-c3ccccc3)cc1)[C@@H](C)CN([C@H](C)CO)S2(=O)=O	79.9*	48.8	-1.6	1.1
CC(=O)N(Cc1ccc(F)cc1)c1cccc(C)c1C	16.5	11.2	1.5	24.8
SMILES	PAX8 inh HTS	EWS-Fli block	F508del corr	LGR2 inh
COc1cc2c(cc1N)-c1ccc(N)cc1C2=O	-186.1	-82.9	-1.0	x
Cc1nn(C)cc1CN1CCC(CO)(CCOc2ccccc2)CC1	-1.1	-4.2	0.9	3.2
O=C(NCC(c1cccs1)N1CCOCC1)c1ccc(OCc2ccccc2)cc1 (configuration not stated)	-17.5	-7.9	9.1*	-6.0
O=C(CNC(=S)N(Cc1ccccc1F)C1CCCCC1)NCC1CCCO1 (configuration not stated)	65.4*	-5.1	2.7	4.2
CCCCNC(=O)CSc1nc2cc3c(cc2c(=O)n1CCCN(CC)CC)OCO3	2.7	x	x	x
CNC[C@@H]1Oc2c(NC(=O)Nc3ccccc3)cccc2C(=O)N([C@@H](C)CO)C[C@H]1C	0.7	-0.8	0.4	0.5
COC1C(O)C(O)C(O)C(O)C1O (configuration not stated)	x	0.5	-1.5	-9.2
COc1cc2c(c(Br)c1N)-c1cc(Br)c(N)cc1C2=O	-7.5	-18.1	8.5*	x
Cc1ccccc1NC(=O)CN1C(=O)C2C3CC(C(Br)C3Br)C2C1=O (configuration not stated)	63.3*	5.5	x	8.2
C[C@H](CO)N1C[C@H](C)[C@@H](CN(C)C(=O)Cc2ccccc2)OCc2ccccc2-c2c(n(C)c3ccccc23)C1=O	65.9*	8.8	2.8	42.5
Cc1cccc(NC(=O)COc2coc(CN3CCN(Cc4ccccc4)CC3)cc2=O)c1	x	21.3	0.6	13.7
Clc1ccc2nc(-c3ccccc3)c(CC3CCCCC3)n2c1	-22.8	-10.5	2.7	x
CC(=O)NC(C)c1cc(Cl)c2cccnc2c1O (configuration not stated)	25.2	21.1	-1.6	-3.1
CN1C/C(=C/c2cccnc2)C(=O)/C(=C/c2cccnc2)C1	-1.7	x	x	3.6
O=C1NC(c2cccc3ccccc23)Nc2ccc(Cl)cc21 (configuration not stated)	70.9*	37.6	2.8	-12.9
CCc1nnc(NS(=O)(=O)c2ccc(NCc3ccccc3O)cc2)s1	11.4	5.1	-3.0	-4.2
C[C@@H]1Cn2cnc(C(=O)N[C@@H](C)C(=O)OC(C)(C)C)c2C(=O)N1	-9.4	-4.7	-3.6	0.1
COc1cc(/C=C2/SC(=Nc3ccc(O)cc3)NC2=O)ccc1O	56.3	54.3*	6.2	-19.8
